Test systems include NCI-H23 lung; NCI-H226 lung; NCI-H322M lung; HOP-62 NSCLC; NCI-H460 lung; HOP-92 NSCLC; NCI-H522 lung; 786-0 renal; COLO 205 colon; DU-145 prostate; K-562 leukemia; MALME-3M melanoma; MDA-MB-231 breast; RXF 393 renal; SF-268 CNS; SF-295 CNS; SF-539 CNS; UACC-257 melanoma; M14 melanoma.
What all share (test): NCI-60 one-dose screen, 48 h (100 = growth as untreated, 0 = no growth, -100 = all killed)
Holding throughout (conditions): 10 µM unless noted

This is part of a sample that, as a whole, favours compounds with a hit. Of some 83,000 tested, about 20% had one in any assay.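 Each cell line was grown in a 96-well plate and treated with one concentration of compound for 48 hours. Values below 10 were considered active.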 Values without a mark were called inactive. Activity calls are given as the source filed them.

On to `Nc1ncnc2c1N=C(c1ccc(F)cc1)CC(c1cccc(Nc3ccnc4cc(Cl)ccc34)c1)N2` (stereo unspecified), for which the growth is 77.9% in the experiment with NCI-H23 lung; 91.5% with NCI-H226 lung; 89.6% with NCI-H322M lung; 73.5% with HOP-62 NSCLC; 81.3% in the experiment with NCI-H460 lung; 67.8% in the experiment on HOP-92 NSCLC. Besides, the growth with NCI-H522 lung was 99.7%; in the experiment with 786-0 renal, 61.9%; with COLO 205 colon, 49.8%; in the experiment with DU-145 prostate, 85.9%; in the experiment on K-562 leukemia, 26.7%; in the experiment with MALME-3M melanoma it was 91.1%. Besides, the growth in the experiment on MDA-MB-231 breast is 75.2%; in the experiment with RXF 393 renal, 39.1%; in the experiment with SF-268 CNS it was 62%; in the experiment with SF-295 CNS, 72.1%; in the experiment on SF-539 CNS, 80.6%; with UACC-257 melanoma, 106%. In addition, the growth with M14 melanoma was 72.1%.
Take `C=C(C)[C@@H]1CC[C@]2(C(=O)N3CCNCC3)CC[C@]3(C)[C@H](CC[C@@H]4[C@@](C)(CCC(=O)N5CCNCC5)[C@H](C(=C)C)CC[C@]43C)[C@@H]12`: the growth is 93.2% with NCI-H23 lung; 92.7% with NCI-H226 lung; 102% in the experiment with NCI-H322M lung; 92.9% with HOP-62 NSCLC; 8.8% (active) with NCI-H460 lung; 95.5% in the experiment on HOP-92 NSCLC. In addition, the growth in the experiment on NCI-H522 lung was 71.4%; in the experiment with 786-0 renal it was 80.2%; with COLO 205 colon it was 77.9%; in the experiment with DU-145 prostate, 79.1%; in the experiment on K-562 leukemia, 3.02% (active); in the experiment on MALME-3M melanoma it was 98.9%. Besides, the growth in the experiment on MDA-MB-231 breast is 71.2%; in the experiment on RXF 393 renal, 82.2%; with SF-268 CNS, 98.4%; in the experiment with SF-295 CNS it was 101%; in the experiment with SF-539 CNS, 79.4%; in the experiment on UACC-257 melanoma, 95.5%. Besides, the growth in the experiment on M14 melanoma was 85.8%.
Regarding `COc1ccc(C2[C@@H](Cl)C(=O)N2c2cc(OC)c(OC)c(OC)c2)cc1Cl` (stereo partly specified), the growth in the experiment with NCI-H23 lung is 34.9%; in the experiment with NCI-H226 lung it was 59.8%; with NCI-H322M lung it was 40%; in the experiment with HOP-62 NSCLC, 21%; in the experiment on NCI-H460 lung it was 5.19% (active); in the experiment on HOP-92 NSCLC, 33.6%. In addition, the growth with NCI-H522 lung was -28.7% (active); in the experiment on 786-0 renal, 5.5% (active); with COLO 205 colon, -50.2% (active); in the experiment on DU-145 prostate, 6.13% (active); in the experiment on K-562 leukemia, 5.8% (active); in the experiment with MALME-3M melanoma, 69.1%. Moreover, the growth in the experiment with MDA-MB-231 breast was 33.5%; in the experiment with RXF 393 renal, -2.33% (active); with SF-268 CNS it was 26.1%; in the experiment with SF-295 CNS it was 8.96% (active); in the experiment with SF-539 CNS, 9.09% (active); with UACC-257 melanoma, 31.5%.
For `COc1ccc(-c2nc3c(c(-c4ccc(Cl)cc4)nn3-c3ccccc3)c(-c3ccccc3)c2C#N)cc1`, the growth is 103% with NCI-H23 lung; 97.4% with NCI-H226 lung; 102% with NCI-H322M lung; 111% in the experiment on HOP-62 NSCLC; 104% in the experiment on NCI-H460 lung; 120% in the experiment with HOP-92 NSCLC. The growth in the experiment with NCI-H522 lung is 96.3%; in the experiment with 786-0 renal it was 108%; with COLO 205 colon it was 118%; in the experiment with DU-145 prostate, 104%; in the experiment with K-562 leukemia it was 100%; with MALME-3M melanoma, 103%. Also, the growth in the experiment on MDA-MB-231 breast was 111%; with RXF 393 renal, 134%; in the experiment on SF-268 CNS it was 106%; in the experiment on SF-295 CNS, 102%; in the experiment on SF-539 CNS it was 103%; with UACC-257 melanoma, 95.9%. For the same molecule, in the experiment with M14 melanoma, the growth was 92.3%.
On to `O=C(NC1CCC(Br)CC1)C1CCCC(S(=O)(=O)NC2CCCCC2)C1` (stereo unspecified), for which the growth is -3.95% [25 µM] (active) in the experiment with NCI-H23 lung; 19.7% [25 µM] with NCI-H226 lung; 41.9% [25 µM] in the experiment on NCI-H322M lung; 13.8% [25 µM] in the experiment on HOP-62 NSCLC; 14.1% [25 µM] in the experiment with NCI-H460 lung; -15.2% [25 µM] (active) in the experiment with HOP-92 NSCLC. Besides, the growth is -3.79% [25 µM] (active) in the experiment on NCI-H522 lung; 36% [25 µM] in the experiment on 786-0 renal; 13% [25 µM] with COLO 205 colon; 29.9% [25 µM] with DU-145 prostate; 8.64% [25 µM] (active) in the experiment on K-562 leukemia; 19.5% [25 µM] with MALME-3M melanoma. The growth with MDA-MB-231 breast was 36.1% [25 µM]; in the experiment with RXF 393 renal, 37.2% [25 µM]; in the experiment on SF-268 CNS it was 20.8% [25 µM]; in the experiment on SF-295 CNS it was -4.06% [25 µM] (active); in the experiment with SF-539 CNS it was 28.8% [25 µM]; with UACC-257 melanoma, -6.91% [25 µM] (active). In the experiment with M14 melanoma, the growth is 22.1% [25 µM].
As for `C/C(=N\Nc1ccccc1)c1ccc(NC2=CC(=O)c3ccccc3C2=O)cc1`, the growth in the experiment with NCI-H23 lung was 21.4%; with NCI-H226 lung, 80.8%; in the experiment with NCI-H322M lung it was 79%; in the experiment with HOP-62 NSCLC it was 46.1%; in the experiment on NCI-H460 lung it was 23.5%; in the experiment with HOP-92 NSCLC, 113%. The growth in the experiment on NCI-H522 lung was 42.9%; in the experiment on 786-0 renal it was 94.1%; in the experiment with COLO 205 colon, 88.2%; with DU-145 prostate, 50.7%; in the experiment with K-562 leukemia, 19.4%; with MALME-3M melanoma, -65% (active). The growth with MDA-MB-231 breast is 62.4%; in the experiment with RXF 393 renal, 92.1%; with SF-268 CNS, 64.4%; in the experiment with SF-295 CNS, 55.2%; in the experiment with SF-539 CNS it was 92.9%; with UACC-257 melanoma it was 67.9%. Besides, the growth in the experiment with M14 melanoma was 26.3%.
As for `CCOC(=O)c1cnn(CC(C)O)c1NC(=O)NCc1ccccc1C(F)(F)F` (stereo unspecified), the growth with NCI-H23 lung was 98.8%; with NCI-H226 lung, 104%; with NCI-H322M lung, 97.5%; in the experiment on HOP-62 NSCLC, 102%; with NCI-H460 lung, 109%; with HOP-92 NSCLC, 84.5%. The growth in the experiment with NCI-H522 lung was 60.8%; in the experiment on 786-0 renal, 93.8%; with COLO 205 colon, 112%; in the experiment on DU-145 prostate it was 105%; with K-562 leukemia it was 86.3%; in the experiment on MALME-3M melanoma, 101%. In addition, the growth in the experiment on MDA-MB-231 breast was 105%; in the experiment on RXF 393 renal, 111%; with SF-268 CNS it was 101%; with SF-295 CNS, 92.6%; in the experiment on SF-539 CNS, 98.3%; in the experiment with UACC-257 melanoma it was 89.7%. In the experiment on M14 melanoma, the growth was 88.6%.
`Cc1nc2sc(C(=O)Nc3cccc4ccccc34)c(N)c2cc1C(=O)c1ccccc1`: the growth in the experiment on NCI-H23 lung is 40.2%; in the experiment on NCI-H226 lung it was 68.3%; in the experiment with NCI-H322M lung, 62.4%; in the experiment on HOP-62 NSCLC it was 42.5%; with NCI-H460 lung, 7.31% (active); in the experiment with HOP-92 NSCLC it was 77.6%. For the same molecule, the growth with NCI-H522 lung is 15.5%; in the experiment with 786-0 renal it was 42.5%; with COLO 205 colon, -2.82% (active); in the experiment on DU-145 prostate, 18.3%; in the experiment on K-562 leukemia it was 9.45% (active); in the experiment on MALME-3M melanoma it was 58.5%. The growth in the experiment with MDA-MB-231 breast is 15.2%; in the experiment with RXF 393 renal it was 22.6%; with SF-268 CNS it was 53.4%; in the experiment with SF-295 CNS, 10.4%; in the experiment on SF-539 CNS, -12.1% (active); in the experiment with UACC-257 melanoma it was 72.7%. For the same molecule, the growth in the experiment with M14 melanoma is 12.4%.

The values above are taken from PubChem BioAssay (NCI).
